Test results taken from PubChem BioAssay.
For some assays here: Results with a measured potency or affinity are listed apart. Activity calls are given as the source filed them. Unless noted, the rule behind the calls is not given here.

Key:
[1] = antimalarial activity against Dd2 strain (AID 2302;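 active = growth inhibition above 50% at the single 2 µM test dose, taken to imply half-maximal potency below 2 µM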;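 note: 0% = DMSO untreated growth and 100% = chloroquine plus artemisinin killed control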); conditions: P. falciparum Dd2 in RBCs, LDH growth readout, 72 h; at 2 µM; active compounds read high
[2] = human hepatoma cell viability loss – ATP luminescence, cytotoxicity control for P. falciparum antimalarial project, primary screen (AID 2303;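 active = inhibition above 50%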;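 note: 0% = DMSO wells and 100% = digitonin-killed cells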); conditions: HepG2 viability, 24-48 h, at 10 µM, active compounds read high
[3] = molecular target: L-lactate dehydrogenase (Plasmodium falciparum (isolate CDC / Honduras)) (UniProt Q27743); test: PfLDH activity inhibition – cell lysate, 3D7 strain, counter-screen for P. falciparum growth inhibition project (AID 2304);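 note: 0% = vehicle and 100% = reference inhibitor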; conditions: P. falciparum 3D7 crude extract, LDH APAD/NBT absorbance; at 2 µM; active compounds read high
[4] = inhibition of 3D7 malaria parasite growth – strain 3D7 (AID 2306);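 note: 0% = DMSO wells and 100% = chloroquine plus artemisinin control wells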; conditions: P. falciparum 3D7 erythrocytic growth, LDH absorbance, 72 h; at 2 µM; active compounds read high
[5] = molecular target: Calcium-dependent protein kinase 1 (Plasmodium falciparum (isolate 3D7)) (UniProt P62344); test: PfCDPK1 kinase inhibitors, biochemical, TCAMS library (AID 1159585; cut-off not given, nearly all actives have IC50 up to about 0.98 µM;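 note: inhibitors leave more ATP so luminescence rises with inhibition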); conditions: recombinant PfCDPK1, Kinase-Glo ATP depletion luminescence
[6] = molecular target: Plasmodium falciparum protein kinase 6 (PK6, PF3D7_1337100) (UniProt Q8IDW1); test: PfPK6 kinase inhibitors, biochemical, TCAMS library (AID 1159586); conditions: recombinant PfPK6, Kinase-Glo ATP depletion luminescence
[7] = molecular target: Protein kinase 7 (PK7), Plasmodium falciparum 3D7 (PF3D7_0213400) (UniProt Q7YTF7); test: inhibition of Plasmodium PK7 catalytic activity – biochemical, TCAMS antimalarial set, Kinase-Glo luminescence (AID 1159587); conditions: recombinant PfPK7, Kinase-Glo ATP depletion luminescence
[8] = molecular target: Calcium-dependent protein kinase 4 (Plasmodium falciparum (isolate 3D7)) (UniProt Q8IBS5); test: PfCDPK4 kinase inhibitors, biochemical, TCAMS library (AID 1159588; cut-off not given, nearly all actives have IC50 up to about 0.91 µM); conditions: recombinant PfCDPK4, Kinase-Glo ATP depletion luminescence
Calcium-dependent protein kinase 4 (Plasmodium falciparum (isolate 3D7)), sequence (Q8IBS5 whole entry, looked up): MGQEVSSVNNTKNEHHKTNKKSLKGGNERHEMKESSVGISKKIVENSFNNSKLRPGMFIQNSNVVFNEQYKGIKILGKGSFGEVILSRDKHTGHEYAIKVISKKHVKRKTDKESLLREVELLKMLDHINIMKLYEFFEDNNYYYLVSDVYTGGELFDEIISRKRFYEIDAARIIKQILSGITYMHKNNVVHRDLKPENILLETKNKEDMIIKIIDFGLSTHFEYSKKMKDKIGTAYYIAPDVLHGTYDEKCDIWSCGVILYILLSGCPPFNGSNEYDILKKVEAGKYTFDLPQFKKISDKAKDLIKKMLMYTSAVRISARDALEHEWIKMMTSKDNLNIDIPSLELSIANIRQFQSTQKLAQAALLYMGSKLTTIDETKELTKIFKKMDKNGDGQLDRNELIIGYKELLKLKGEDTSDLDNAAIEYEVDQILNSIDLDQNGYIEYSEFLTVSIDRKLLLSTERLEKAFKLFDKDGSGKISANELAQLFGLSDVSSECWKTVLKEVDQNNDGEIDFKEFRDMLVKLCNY

Calcium-dependent protein kinase 1 (Plasmodium falciparum (isolate 3D7)), sequence (P62344 whole entry, looked up): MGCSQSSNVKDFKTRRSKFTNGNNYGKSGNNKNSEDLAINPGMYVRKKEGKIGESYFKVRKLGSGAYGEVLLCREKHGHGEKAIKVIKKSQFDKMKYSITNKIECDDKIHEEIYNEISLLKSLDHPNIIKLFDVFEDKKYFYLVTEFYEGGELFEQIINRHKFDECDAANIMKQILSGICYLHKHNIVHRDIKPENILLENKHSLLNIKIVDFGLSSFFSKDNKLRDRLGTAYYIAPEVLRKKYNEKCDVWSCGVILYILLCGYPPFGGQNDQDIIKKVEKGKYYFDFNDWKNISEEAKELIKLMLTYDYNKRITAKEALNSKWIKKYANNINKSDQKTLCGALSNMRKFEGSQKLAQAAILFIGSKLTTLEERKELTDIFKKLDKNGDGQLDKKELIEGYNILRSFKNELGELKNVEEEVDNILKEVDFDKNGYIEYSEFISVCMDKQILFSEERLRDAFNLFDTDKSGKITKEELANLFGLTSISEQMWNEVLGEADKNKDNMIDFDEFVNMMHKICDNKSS
L-lactate dehydrogenase (Plasmodium falciparum (isolate CDC / Honduras)), sequence (Q27743 whole entry, looked up): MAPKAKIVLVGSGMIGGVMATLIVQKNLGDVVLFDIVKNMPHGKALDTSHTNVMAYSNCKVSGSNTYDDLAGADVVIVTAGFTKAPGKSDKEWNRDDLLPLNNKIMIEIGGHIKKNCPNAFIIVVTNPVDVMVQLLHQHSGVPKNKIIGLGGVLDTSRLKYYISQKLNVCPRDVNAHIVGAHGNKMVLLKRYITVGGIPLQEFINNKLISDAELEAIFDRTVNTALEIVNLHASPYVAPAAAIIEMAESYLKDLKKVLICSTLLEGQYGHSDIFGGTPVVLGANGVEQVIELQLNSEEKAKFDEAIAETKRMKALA
Plasmodium falciparum protein kinase 6 (PK6, PF3D7_1337100), sequence (Q8IDW1 1-305): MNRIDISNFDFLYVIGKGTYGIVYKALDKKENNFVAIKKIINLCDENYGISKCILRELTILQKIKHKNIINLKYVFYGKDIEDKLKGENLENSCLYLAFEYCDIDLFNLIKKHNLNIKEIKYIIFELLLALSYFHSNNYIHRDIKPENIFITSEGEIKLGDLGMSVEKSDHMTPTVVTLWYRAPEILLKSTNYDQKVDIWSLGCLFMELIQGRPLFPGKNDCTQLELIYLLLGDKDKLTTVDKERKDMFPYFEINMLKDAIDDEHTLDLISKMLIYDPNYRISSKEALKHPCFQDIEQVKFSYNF
Protein kinase 7 (PK7), Plasmodium falciparum 3D7 (PF3D7_0213400), sequence (Q7YTF7 1-343): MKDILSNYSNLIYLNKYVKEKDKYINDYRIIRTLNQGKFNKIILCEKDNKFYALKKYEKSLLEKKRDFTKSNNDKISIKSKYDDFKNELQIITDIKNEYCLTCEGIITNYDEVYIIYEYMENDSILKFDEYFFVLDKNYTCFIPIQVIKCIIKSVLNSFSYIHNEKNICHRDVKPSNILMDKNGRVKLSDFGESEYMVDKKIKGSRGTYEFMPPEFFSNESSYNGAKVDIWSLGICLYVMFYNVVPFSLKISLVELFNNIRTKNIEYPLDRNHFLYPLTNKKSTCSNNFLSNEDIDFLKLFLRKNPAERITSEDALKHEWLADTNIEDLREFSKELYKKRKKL

Cc1ccc(-n2nc(-c3ccccc3)c3cc(C(=O)NCCN)sc32)cc1
active: growth inhibition [4] 92%
inactive: growth inhibition [1] 43% | inhibition [2] 28% | inhibition [3] 2% | outcome [5] | outcome [6] | outcome [7] | outcome [8]

C[C@H](NC(=O)C1CCCC1)C(=O)Nc1ccc(-c2ccc(-c3nc4ccc(C(F)(F)F)cc4[nH]3)cc2)cc1
inactive: inhibition [2] 34% | inhibition [3] -4% | outcome [5] | outcome [6] | outcome [7] | outcome [8]
active: growth inhibition [1] 70% | growth inhibition [4] 99%

Cc1nc(-c2nc(N3CCC(C(N)=O)CC3)ncc2-c2ccsc2)sc1C
active: growth inhibition [4] 93%
inactive: growth inhibition [1] 33% | inhibition [2] -8% | inhibition [3] -11% | outcome [5] | outcome [6] | outcome [7] | outcome [8]

CCOc1ccc(-n2nc3c(Cl)nnc(-c4ccccc4)c3c2-c2ccccc2)cc1
active: growth inhibition [1] 99% | growth inhibition [4] 96%
inactive: inhibition [2] 0% | inhibition [3] 9% | outcome [5] | outcome [6] | outcome [7] | outcome [8]

Cc1cc(NCCC(=O)Nc2ccccc2)nc(NCc2ccccc2C)n1
active: growth inhibition [1] 57% | growth inhibition [4] 100%
inactive: inhibition [2] 6% | inhibition [3] -1% | outcome [5] | outcome [6] | outcome [7] | outcome [8]

c1ccc(CCNCc2ccc(-c3ccc(CNC4CCN(Cc5ccccc5)CC4)cc3)nc2)cc1
inactive: inhibition [2] 34% | inhibition [3] -1% | outcome [5] | outcome [6] | outcome [7] | outcome [8]
active: growth inhibition [1] 99% | growth inhibition [4] 101%

O=C(Cn1c(SCc2cccc(F)c2F)cc(=O)c2ccccc21)N(CCN1CCCCC1)Cc1ccc(-c2ccc(C(F)(F)F)cc2)cc1
active: growth inhibition [1] 82% | growth inhibition [4] 99%
inactive: inhibition [2] 41% | inhibition [3] -1% | outcome [5] | outcome [6] | outcome [7] | outcome [8]

CC(C)(C)N1CCC(N(Cc2ccc(-c3ccc(C(F)(F)F)cc3)cc2)C(=O)Cn2c(CCc3cccc(F)c3F)cc(=O)c3ccccc32)CC1
active: growth inhibition [1] 97% | inhibition [2] 100% | growth inhibition [4] 100%
inactive: inhibition [3] 4% | outcome [5] | outcome [6] | outcome [7] | outcome [8]

CCCCOc1ccc(C(=O)C(CCC(CNC(C)(C)C)C(=O)c2ccc(OCCCC)cc2)CNC(C)(C)C)cc1 (configuration not stated)
inactive: inhibition [3] 1% | outcome [5] | outcome [6] | outcome [7] | outcome [8]
active: growth inhibition [1] 92% | inhibition [2] 100% | growth inhibition [4] 94%

COc1cc2nc(N3CCC(CNC(=O)c4ccc(-c5ccc(C(=O)N(C)C)cc5C)cc4)CC3)nc(N3CCN(C)CC3)c2cc1OC
active: growth inhibition [1] 84% | growth inhibition [4] 88%
inactive: inhibition [2] 26% | inhibition [3] -10% | outcome [5] | outcome [6] | outcome [7] | outcome [8]

COc1cccc(-c2cc(C(F)(F)F)n3ncc(C(=O)Nc4cc(Cl)ccc4O)c3n2)c1
active: growth inhibition [1] 99% | growth inhibition [4] 99%
inactive: inhibition [2] -9% | inhibition [3] 5% | outcome [5] | outcome [6] | outcome [7] | outcome [8]

O=C(Nc1cccc(-c2cccc(-c3nc4ccc(F)cc4[nH]3)c2)c1)c1csnn1
active: growth inhibition [4] 95%
inactive: growth inhibition [1] 29% | inhibition [2] 23% | inhibition [3] -4% | outcome [5] | outcome [6] | outcome [7] | outcome [8]

COc1ccc2ncc(F)c(CCN3CC[C@@H](CNCc4ccc5c(c4C)OCCO5)C3)c2n1
active: growth inhibition [4] 94%
inactive: growth inhibition [1] 11% | inhibition [2] 17% | inhibition [3] 1% | outcome [5] | outcome [6] | outcome [7] | outcome [8]

Cc1c(S(=O)(=O)Nc2ccc3nccc(N4C[C@@H](C)N[C@@H](C)C4)c3c2)sc2ccc(Cl)cc12
active: growth inhibition [4] 92%
inactive: growth inhibition [1] -4% | inhibition [2] -8% | inhibition [3] 5% | outcome [5] | outcome [6] | outcome [7] | outcome [8]

Cc1cccc(C)c1C1CCN(C2CCC(NC(=O)/C=C/c3ccccc3)CC2)CC1 (configuration not stated)
inactive: growth inhibition [1] 45% | inhibition [2] 42% | inhibition [3] -1% | outcome [5] | outcome [6] | outcome [7] | outcome [8]
active: growth inhibition [4] 100%

Cc1ccc(-c2nc3ccc(C(=O)NC4CCC(N5CCCc6ccc(C#N)cc6C5)CC4)cc3[nH]2)cc1 (configuration not stated)
inactive: growth inhibition [1] 49% | inhibition [2] 23% | inhibition [3] -2% | outcome [5] | outcome [6] | outcome [7] | outcome [8]
active: growth inhibition [4] 101%

O=C(O)CCCN1CCCC(=C(c2ccccc2)c2ccccc2)C1
active: growth inhibition [4] 82%
inactive: growth inhibition [1] 2% | inhibition [2] -5% | inhibition [3] 0% | outcome [5] | outcome [6] | outcome [7] | outcome [8]

O=C(Nc1ccc(I)cc1)N1CCc2sccc2C1CN1CCCCC1 (configuration not stated)
active: growth inhibition [4] 90%
inactive: growth inhibition [1] 0% | inhibition [2] 33% | inhibition [3] 6% | outcome [5] | outcome [6] | outcome [7] | outcome [8]

Cc1cc(N[C@@H](CC(C)C)C(=O)Nc2ccccc2)nc(Nc2ccccc2)n1
inactive: inhibition [2] -2% | inhibition [3] -1% | outcome [5] | outcome [6] | outcome [7] | outcome [8]
active: growth inhibition [1] 93% | growth inhibition [4] 99%
